Reference: PubChem BioAssay (NCATS)
Results filed as inconclusive are left out. A call without a number means that no potency is given here. Activity calls are given as the source filed them. Unless noted, calls come from the whole dose curve; as a rule, active = well fitted curve in the direction sought with a large enough effect; inconclusive = small, poorly fitted or top-dose-only effect, or another doubt; inactive = no such curve, though single readings can be large; an effect the other way counts as inactive or inconclusive.

Tests used:
[1] = Confirmation and Secondary Assay for Modulators of Hemoglobin Beta Chain Splicing at IVS2 654 locus (AID 910)
Procedure, shortened: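 HeLa cells stably carrying EGFP interrupted by mutant beta-globin IVS2-654 intron (CMV-driven) were treated with compound for 2 days at 37C; corrected splicing was scored as total peak GFP intensity per well (488 nm excitation, 500-520 nm emission).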

[2] = Confirmation and Secondary Assay for Modulators of Hemoglobin Beta Chain Splicing at IVS2 705 locus (AID 930);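 note: HeLa cells stably expressing the EGFP-705 splicing reporter; GFP fluorescence per well restored by corrected splicing of the IVS2-705 intron in EGFP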
Procedure, shortened: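 Read-out: total peak GFP fluorescence per well (488 nm excitation, 500-520 nm emission) by laser-scanning cytometry. Cells: HeLa EGFP-705 splicing reporter, 2 days compound exposure in Optimem/2% FCS.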

[3] = biological target: ATP-dependent 6-phosphofructokinase (Trypanosoma brucei brucei) (UniProt O15648); test: qHTS Assay to Find Inhibitors of T. brucei phosphofructokinase: hit validation (AID 492961);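 note: luminescence reports ADP formed as PFK phosphorylates fructose-6-phosphate with ATP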
Sequence of ATP-dependent 6-phosphofructokinase (Trypanosoma brucei brucei) (O15648 whole entry, looked up): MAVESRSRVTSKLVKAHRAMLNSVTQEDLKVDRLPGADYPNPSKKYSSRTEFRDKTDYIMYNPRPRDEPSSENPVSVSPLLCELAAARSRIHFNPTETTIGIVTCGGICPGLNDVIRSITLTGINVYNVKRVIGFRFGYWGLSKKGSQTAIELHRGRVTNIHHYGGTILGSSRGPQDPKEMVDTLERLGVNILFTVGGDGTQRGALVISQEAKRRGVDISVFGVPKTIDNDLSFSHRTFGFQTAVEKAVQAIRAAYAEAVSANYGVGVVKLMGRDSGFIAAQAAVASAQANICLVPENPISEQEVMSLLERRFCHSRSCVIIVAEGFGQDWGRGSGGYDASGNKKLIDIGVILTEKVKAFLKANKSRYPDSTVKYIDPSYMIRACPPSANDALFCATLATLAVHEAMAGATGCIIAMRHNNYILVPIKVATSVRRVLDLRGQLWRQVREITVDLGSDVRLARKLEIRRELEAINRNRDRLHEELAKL
Procedure, shortened: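 Reaction: 0.1 M triethanolamine pH 8.0, 5 mM MgCl2, F6P 0.5 mM, ATP 0.1 mM, PFK 1.25 nM, 45 min RT. Read-out: ADP-Glo luminescence. Analysis: concentration-response fits, classed by r2 and efficacy.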

[4] = S16 Schwann cell viability assay (CellTiter-Glo assay) (AID 624031);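 note: cellular ATP luminescence as a viability measure; nearly all actives have a fitted effect of over 70% in size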
Procedure, shortened: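 Untransfected S16 rat Schwann cells; compound 24 h, 37 °C/5% CO2; CellTiter-Glo ATP luminescence. % activity vs no-cell wells and DMSO controls (0%); concentration-effect curves classed by r2, response magnitude, activity.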

[5] = S16 Schwann cell PMP22 intronic element beta-lactamase assay (AID 624044; calls by dose curve; note: nearly all actives have a fitted effect of over 15% in size)
Procedure, shortened: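 Beta-lactamase reporter under a PMP22 intronic regulatory element in stable S16 rat Schwann cells; 24 h compound exposure. 460 nm blue signal normalized between DMSO (0%) and potassium clavulanate, with 535 nm FRET tracking viability; curves classed by r2 and response.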

7G8 = test: qHTS profiling for inhibitors of Plasmodium falciparum proliferation (AID 504749); note: nearly all actives have a fitted effect of over 60% in size; note: potency is the fitted concentration of half-maximal effect; conditions: P. falciparum in erythrocytes, SYBR Green DNA, 72 h; series mostly up to 28.7 µM
Procedure, shortened: (§1)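 Quantitative HTS: compounds pinned into medium, infected erythrocytes added (0.3% parasitemia, 2.5% hematocrit), 72 h culture at 37 C under 5% CO2. Saponin/Triton lysis with SYBR Green I, overnight RT, then fluorescence read.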

AA1029 = test: as above; conditions: P. falciparum in erythrocytes, SYBR Green DNA, 72 h; series mostly up to 28.7 µM
Procedure, shortened: as §1

C2A = test: as above; conditions: P. falciparum in erythrocytes, SYBR Green DNA, 72 h; series mostly up to 28.7 µM
Procedure, shortened: as §1

CP185 = test: as above; conditions: P. falciparum in erythrocytes, SYBR Green DNA, 72 h; series mostly up to 28.7 µM
Procedure, shortened: as §1

CP201 = test: as above; conditions: P. falciparum in erythrocytes, SYBR Green DNA, 72 h; series mostly up to 28.7 µM
Procedure, shortened: as §1

CP211 = test: as above; conditions: P. falciparum in erythrocytes, SYBR Green DNA, 72 h; series mostly up to 28.7 µM
Procedure, shortened: as §1

CP238 = test: as above; conditions: P. falciparum in erythrocytes, SYBR Green DNA, 72 h; series mostly up to 28.7 µM
Procedure, shortened: as §1

CP252 = test: as above; conditions: P. falciparum in erythrocytes, SYBR Green DNA, 72 h; series mostly up to 28.7 µM
Procedure, shortened: as §1

CP262 = test: as above; conditions: P. falciparum in erythrocytes, SYBR Green DNA, 72 h; series mostly up to 28.7 µM
Procedure, shortened: as §1

CP297 = test: as above; conditions: P. falciparum in erythrocytes, SYBR Green DNA, 72 h; series mostly up to 28.7 µM
Procedure, shortened: as §1

CP329 = test: as above; conditions: P. falciparum in erythrocytes, SYBR Green DNA, 72 h; series mostly up to 28.7 µM
Procedure, shortened: as §1

DFO2036 = test: as above; conditions: P. falciparum in erythrocytes, SYBR Green DNA, 72 h; series mostly up to 28.7 µM
Procedure, shortened: as §1

ICS = test: as above; conditions: P. falciparum in erythrocytes, SYBR Green DNA, 72 h; series mostly up to 28.7 µM
Procedure, shortened: as §1

P93_24 = test: as above; conditions: P. falciparum in erythrocytes, SYBR Green DNA, 72 h; series mostly up to 28.7 µM
Procedure, shortened: as §1

TAB109 = test: as above; conditions: P. falciparum in erythrocytes, SYBR Green DNA, 72 h; series mostly up to 28.7 µM
Procedure, shortened: as §1

| Compound | outcome [1] | outcome [2] | outcome [3] | Potency [4] | outcome [5] | Potency (7G8) | Potency (AA1029) | Potency (C2A) | Potency (CP185) | Potency (CP201) | Potency (CP211) | Potency (CP238) | Potency (CP252) | Potency (CP262) | Potency (CP297) | Potency (CP329) | Potency (DFO2036) | Potency (ICS) | Potency (P93_24) | Potency (TAB109) |
| --- | --- | --- | --- | --- | --- | --- | --- | --- | --- | --- | --- | --- | --- | --- | --- | --- | --- | --- | --- | --- |
| CN(C)C(=O)c1ccc(-c2nc(Nc3ccc(F)cc3)c3ccccc3n2)cc1 | inactive | inactive |  |  |  |  |  |  |  |  |  |  |  |  |  |  |  |  |  |  |
| N[C@@H](Cc1ccccc1)C(=O)O | inactive | inactive | inactive | inactive | inactive | inactive | inactive | inactive | inactive | inactive | inactive | inactive | inactive | inactive | inactive | inactive | inactive | inactive | inactive | inactive |
| O=C(O)[C@@H](S)[C@H](S)C(=O)O |  |  |  | inactive | inactive | 5.01 µM (active) | 10 µM (active) | 7.08 µM (active) | 11.2 µM (active) | 12 µM (active) | 6.75 µM (active) | 12.6 µM (active) | 10 µM (active) | 6.75 µM (active) | 15.1 µM (active) | 10.7 µM (active) | 8.91 µM (active) | 8.91 µM (active) | 4.47 µM (active) | 5.62 µM (active) |
| O=C(O)[C@@H](O)[C@@H](O)[C@H](O)[C@H](O)CO |  |  | inactive | inactive | inactive | 2 µM (active) | inactive | inactive | inactive | inactive | inactive | inactive | inactive | inactive | inactive | inactive |  | 2.24 µM (active) | 10 µM (active) | 10 µM (active) |
